About 83,000 compounds went through this panel and 20% of them were active in at least one assay; those are over-represented in the sample as a whole.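 Single-dose data. Exposure time 48 hours. Values below 10 considered active.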 Unmarked numbers belong to inactive results. Activity calls are given as the source filed them.

The values that follow come from PubChem BioAssay (NCI).

Holding throughout (assay): NCI-60 one-dose screen, 48 h (100 = growth as untreated, 0 = no growth, -100 = all killed)
Holding throughout (settings): 10 µM unless noted

The subject of assay [1] is NCI-H23 lung.
The subject of assay [2] is NCI-H322M lung.
Assay [3] has as its system HOP-62 NSCLC.
Assay [4] deals with NCI-H460 lung.
The test system of assay [5] is HOP-92 NSCLC.
Assay [6] relates to NCI-H522 lung.
Assay [7] concerns A549/ATCC NSCLC.
Assay [8] deals with 786-0 renal.
In assay [9] the test system is COLO 205 colon.
The subject of assay [10] is DU-145 prostate.
For assay [11], the system named is MALME-3M melanoma.
Assay [12] relates to MDA-MB-231 breast.
In assay [13] the test system is RXF 393 renal.
For assay [14], the system named is SF-268 CNS.
The test system of assay [15] is SF-295 CNS.
For assay [16], the system named is SF-539 CNS.
Assay [17] relates to UACC-257 melanoma.
The subject of assay [18] is M14 melanoma.
For assay [19], the system named is K-562 leukemia.

Consider `CCOc1ccccc1C(=O)N1CCN(c2cc(Cl)cc(Cl)c2)CC1`, for which the growth in [1] is 24.3%; in [2], 35%; in assay [3], 27.1%; in assay [4], 5.68% (active); in assay [5], 18.2%; in assay [6], -6.41% (active). Moreover, the growth was 19.3% in [7]; 14.5% in assay [8]; -65.9% (active) in assay [9]; 8.76% (active) in assay [10]; 45.3% in [11]; 6.62% (active) in assay [12]. Also, the growth is 40.9% in assay [13]; 30% in assay [14]; 17.9% in assay [15]; -4.39% (active) in [16]; 51.1% in assay [17]; -23.3% (active) in assay [18].

As for `CN(C)CCCOc1c(Br)cc(/C=C/C(=O)N(C)CCc2cc(Br)c(OCCCN(C)C)c(Br)c2)cc1Br`, the growth in assay [1] is 81.5%; in assay [2] it was 59.5%; in assay [3], 82.3%; in [4], 23.1%; in assay [5], 48.7%; in assay [6], 13.5%. Moreover, the growth in assay [7] was 41.5%; in assay [8] it was 63.7%; in assay [9], 39.3%; in [10], 40.5%; in assay [19], -48.7% (active); in [11], -62.4% (active). For the same molecule, the growth is 23.7% in assay [12]; 59.6% in assay [13]; 52.5% in assay [14]; 60.9% in assay [15]; -75.5% (active) in assay [16]; 71.7% in assay [17]. Besides, the growth in assay [18] was -68.1% (active).

In the case of `O=C1c2ccccc2OC=C(c2ccccc2)N1CCCCN1CCCCC1`, the growth is 67.2% in [1]; 91.2% in assay [2]; 38.1% in [3]; 46.7% in assay [4]; 40.2% in [5]; 25% in assay [6]. Further, the growth in assay [7] is 46.8%; in [8], 95.4%; in assay [9], -33.6% (active); in assay [10], 48.6%; in assay [19], 15.6%; in assay [11], 67.8%. In addition, the growth in assay [12] is 73.8%; in assay [13], 95.7%; in assay [14], 55.5%; in assay [15], 79.3%; in assay [16] it was 95.7%; in assay [17], 66.7%. Further, in assay [18], the growth is 68%.

Turning to `CCN(CC)CC(=O)Nc1c(C)cccc1C`, the growth in assay [1] is 106%; in [2], 90.2%; in [3], 106%; in assay [5], 104%; in [6], 101%; in assay [7], 104%. Also, the growth is 95.4% in assay [8]; 115% in [9]; 121% in assay [10]; 99.8% in assay [19]; 93.3% in [11]; 108% in assay [12]. Moreover, the growth in [13] is 102%; in assay [14], 108%; in [15], 89.8%; in assay [16] it was 104%; in [17], 108%; in assay [18] it was 100%.

With `Nc1nccc2c1ccn2-c1ccc(NC(=O)c2ccc(N3CCOCC3)c(C(F)(F)F)c2)cc1`, the growth in assay [1] is 33%; in assay [2], 38.9%; in assay [3], -43% (active); in assay [4] it was 1.76% (active); in assay [5] it was -25% (active); in [6], 23.1%. For the same molecule, the growth is 11.9% in assay [7]; -45.5% (active) in [8]; -54.7% (active) in assay [9]; 48.3% in [10]; 1.22% (active) in assay [19]; -18.1% (active) in assay [11]. Besides, the growth in [12] is -3.15% (active); in assay [13], -77.4% (active); in assay [14], 18.2%; in assay [15], -59.6% (active); in assay [16], 7.48% (active); in assay [17], 32.7%. For the same molecule, the growth in assay [18] is -61.8% (active).

`CCCCCCCCCCCC(=O)OCCNC(=O)C[n+]1ccccc1`: the growth in assay [1] was 107%; in assay [2] it was 99.4%; in [3] it was 102%; in assay [4], 120%; in assay [5] it was 68.7%; in assay [6], 102%. In addition, the growth was 104% in [7]; 112% in assay [8]; 105% in assay [9]; 131% in [10]; 117% in assay [19]; 96.3% in [11]. The growth is 99.6% in [12]; 110% in assay [13]; 104% in [14]; 78.7% in [15]; 105% in assay [16]; 106% in assay [17]. Moreover, the growth in assay [18] was 102%.

As to `Cc1cccc[n+]1CCC[n+]1ccccc1C`, the growth is 99.8% in assay [1]; 109% in assay [2]; 84.9% in [3]; 106% in [4]; 86% in assay [5]; 88.1% in assay [6]. The growth was 95.7% in [7]; 84.2% in assay [8]; 91.1% in [9]; 111% in [10]; 103% in assay [19]; 105% in assay [11]. Besides, the growth was 115% in [12]; 111% in assay [13]; 107% in assay [14]; 103% in assay [15]; 98.9% in assay [16]; 111% in assay [17]. The growth in assay [18] is 89.4%.

Turning to `COc1ccc(C(=O)NC(=O)Nc2ccc3c(c2)NC(=O)/C3=C\c2[nH]c(C)c(C(=O)O)c2C)c(F)c1`, the growth in [1] was 48.9%; in assay [2] it was 45%; in assay [3], 64.9%; in assay [4], 69.8%; in assay [5] it was 63.9%; in assay [6], 37.8%. In addition, the growth in assay [7] was 47.6%; in [8], 35%; in assay [9], 88.6%; in [10] it was 28.2%; in assay [19], 62.6%; in assay [11], -8% (active). Also, the growth was 63.5% in assay [12]; -21% (active) in assay [13]; 65.4% in assay [14]; 33.1% in assay [15]; 47.8% in assay [16]; 47.2% in assay [17]. In addition, the growth in [18] is 17.6%.
